Results filed as inconclusive are left out. The source made the active and inactive calls. Calls follow the shape of the dose curve; as a rule, active = well fitted inhibition curve with a large enough effect; inconclusive = small, poorly fitted or top-dose-only effect; inactive = flat fitted curve, though single readings scatter.
Legend:
Assay in all cases: qHTS profiling for inhibitors of Plasmodium falciparum proliferation (AID 504749); also: nearly all actives have a fitted effect of over 60% in size
Details in all cases: P. falciparum in erythrocytes, SYBR Green DNA, 72 h; series mostly up to 28.7 µM
[1] = system: 3D7
How it was run: (§1)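 SYBR Green fluorescence (ex 485 nm, em 535 nm) reports parasite DNA after 72 h compound exposure of infected red cells at 0.3% parasitemia, 2.5% hematocrit; signal normalized to 0.29 uM artemisinin and vehicle wells.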

[2] = system: 7G8
How it was run: as §1

[3] = system: AA1029
How it was run: as §1

[4] = system: AS120
How it was run: as §1

[5] = system: ATS189
How it was run: as §1

[6] = system: ATS95
How it was run: as §1

[7] = system: C2A
How it was run: as §1

[8] = system: CP185
How it was run: as §1

[9] = system: CP191
How it was run: as §1

[10] = system: CP192
How it was run: as §1

[11] = system: CP194
How it was run: as §1

[12] = system: CP201
How it was run: as §1

[13] = system: CP203
How it was run: as §1

[14] = system: CP211
How it was run: as §1

[15] = system: CP215
How it was run: as §1

[16] = system: CP217
How it was run: as §1

[17] = system: CP237
How it was run: as §1

[18] = system: CP238
How it was run: as §1

[19] = system: CP247
How it was run: as §1

[20] = system: CP250
How it was run: as §1

Measured: Potency
Potency is read from the fitted curve at half-maximal effect.

O=C1C(=O)c2ncccc2-c2cccnc21
active: [1] 891 nM | [2] 1000 nM | [3] 1000 nM | [4] 708 nM | [5] 1410 nM | [6] 1000 nM | [7] 3160 nM | [8] 2510 nM | [9] 3160 nM | [10] 953 nM | [11] 1350 nM | [12] 1690 nM | [13] 1690 nM | [14] 1070 nM | [15] 1350 nM | [16] 1260 nM | [17] 1000 nM | [18] 1000 nM | [19] 1580 nM | [20] 1260 nM

CCCCC/C=C\C/C=C\CCCCCCCC(=O)O
inactive: all assays above

CCC(=O)NCCC1CCc2ccc3c(c21)CCO3 (centres undefined)
not listed: [13]
inactive: all other assays above

C[C@@H]1CCC2[C@@H](C)[C@@H](O)O[C@@H]3O[C@@]4(C)CC[C@@H]1[C@@]23OO4 (some centres undefined)
active: [1] 3.5 nM | [2] 0.8 nM | [3] 2.2 nM | [4] 1.6 nM | [5] 2.2 nM | [6] 2.2 nM | [7] 2.2 nM | [8] 2.5 nM | [9] 3.2 nM | [10] 4.3 nM | [11] 6 nM | [12] 10.7 nM | [13] 3.4 nM | [14] 5.4 nM | [15] 4.8 nM | [16] 2.8 nM | [17] 1.6 nM | [18] 2.2 nM | [19] 3.2 nM | [20] 2.8 nM

O=C(O)CN(CCN(CC(=O)O)CC(=O)O)CC(=O)O
not listed: [15]
inactive: all other assays above

CCOC(C)=O
inactive: all assays above

O=C(O)CCC(=O)C(=O)O
not listed: [13]
inactive: all other assays above

O=C(COc1ccc(Cl)cc1)OCCNC12CC3CC(CC(C3)C1)C2
not listed: [17]
inactive: all other assays above

COC(C(=O)C(O)C(C)O)C1Cc2cc3cc(OC4CC(OC5CC(O)C(O)C(C)O5)C(O)C(C)O4)c(C)c(O)c3c(O)c2C(=O)C1OC1CC(OC2CC(OC3CC(C)(O)C(O)C(C)O3)C(O)C(C)O2)C(O)C(C)O1 (centres undefined)
active: [1] 282 nM | [2] 70.8 nM | [3] 141 nM | [4] 112 nM | [5] 282 nM | [6] 178 nM | [7] 251 nM | [8] 251 nM | [9] 224 nM | [10] 3010 nM | [11] 3010 nM | [12] 2690 nM | [13] 3010 nM | [14] 2690 nM | [15] 2390 nM | [16] 282 nM | [17] 100 nM | [18] 251 nM | [20] 251 nM

CCCCCCCCCCCCCCCC(=O)OCC(COC(=O)CCCCCCCCCCCCCCC)OC(=O)CCCCCCCCCCCCCCC
not listed: [13]
inactive: all other assays above

CCCC(=O)O[C@]1(C(=O)CCl)[C@H](C)C[C@@H]2[C@H]3CCC4=CC(=O)C=C[C@]4(C)[C@@]3(F)C(=O)C[C@@]21C
active: [1] 2510 nM | [2] 2510 nM | [3] 2820 nM | [4] 3160 nM | [5] 2820 nM | [6] 3550 nM | [7] 3550 nM | [8] 3160 nM | [9] 891 nM | [10] 4780 nM | [11] 3010 nM | [12] 3790 nM | [13] 4780 nM | [14] 1510 nM | [15] 3790 nM | [16] 3160 nM | [17] 3550 nM | [18] 3980 nM | [19] 2000 nM | [20] 1580 nM
